This passage reports growth results from PubChem BioAssay (NCI).

The structures appear in SMILES notation. Compounds without any hit were thinned out: in the full panel of roughly 83,000, 20% have a hit.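 Step 1: grow cells in 96-well plates. Step 2: add test compound at a single concentration. Step 3: incubate 48 h. Step 4: record percent growth.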 A number with no mark means an inactive call. Active and inactive are the calls of the source. How the source made its calls: active means growth percent below 10; inactive means the rest.

One experiment concerns RPMI-8226 leukemia. The experiment is described as follows: NCI-60 one-dose screen, 48 h (100 = growth as untreated, 0 = no growth, -100 = all killed). Conditions: 10 µM unless noted.
Regarding `O=C(O)c1nn(-c2ccc(Cl)cc2)nc1N1CCCC1`, the growth was 101%.

Regarding `COCCNC(=O)Cc1cc(-c2ccc(Cl)cc2)n(-c2ccccc2)c1C`, the growth was 63%.

As for `O=C(Nc1ccc(Oc2cccc(F)c2)c(Cl)c1)c1cnccn1`, the growth was 18%.

In the case of `C=C(C)Cn1c(SCC(=O)c2cccs2)nc2sc3c(c2c1=O)CCCC3`, the growth is 50.7%.

Take `Cc1ccc(C(=O)Nc2ccc(CN3CCN(C)CC3)c(C(F)(F)F)c2)cc1C#Cc1cnc(N)c2ccccc12`: the growth is -39.6% (active).

As for `COc1cc(C2CC(c3cccc(Nc4ccncc4)c3)=Nc3c(N)ncnc3N2)cc(OC)c1OC` (stereo unspecified), the growth was 71.8%.

As to `CO[C@]12C=C/C(=C(/C(=O)OCc3cccnc3)C(=O)CCCCCCCC[C@]3(OC)C=C/C(=C(/C(=O)OCc4cccnc4)C(=O)CCCCCCCC1)O3)O2`, the growth was -30.4% (active).

Regarding `CN1CCN(Cc2ccc(NC(=O)c3cncc(C#Cc4cnc(N)c5ccc(C#N)cc45)c3)cc2C(F)(F)F)CC1`, the growth is -25.3% (active).

As to `CCOC(=O)C1=C(c2ccccc2)N=C2SC=C(c3cccc([N+](=O)[O-])c3)N2C1c1ccc(O)cc1` (stereo unspecified), the growth is 98%.

Regarding `CCn1c2ccccc2c2cc(C(O)c3cccc4ncccc34)ccc21` (stereo unspecified), the growth is -2.06% (active).

For `Cc1c(Cl)cccc1NC(=O)c1sc2nc3c(cc2c1N)CCCC3`, the growth is 33%.

As for `O=C(/C=C/c1ccco1)Nc1ncc(Cc2ccc(F)cc2)s1`, the growth is 32.4%.

Consider `COc1nc2ccccc2cc1/C=[N+](\[O-])c1ccccc1`, for which the growth was 14.2%.

As to `COc1ccc(-c2ccc(-c3ccc(C(=N)N)o3)o2)cc1`, the growth was 14.3%.

In the case of `C=C(C[n+]1ccccc1)[C@@H]1CC[C@]2(C(=O)OC)CC[C@]3(C)[C@H](CC[C@@H]4[C@@]5(C)CCC(=O)C(C)(C)[C@@H]5CC[C@]43C)[C@@H]12`, the growth was 52.3%.

Regarding `COc1cccc(C(=O)Nc2cccc(NC(=O)c3ccccn3)c2)c1`, the growth was 101%.

Regarding `N#CC1=C(N)Oc2c(ccc3cccnc23)C1c1ccccc1` (stereo unspecified), the growth is 11.6%.

In the case of `COc1ccc(C2=NN(C=O)C(c3ccc(Oc4nc5c(c(=O)n(C)c(=O)n5C)n4C)c(OC)c3)C2)cc1` (stereo unspecified), the growth was 79.6%.

With `CCCS(=O)(=O)Nc1cccc(Nc2ncnc3cc(NC(=O)CCl)ccc23)c1Cl`, the growth is -32.1% (active).

`Cn1cc(-c2csc(-c3cn(C)c4ccc(F)cc34)n2)c2cnccc21`: the growth is -38.4% (active).

Consider `C=C(C)[C@@H]1CC[C@]2(C(=O)NC(C)=O)CC[C@]3(C)[C@H](CC[C@@H]4[C@@]5(C)CCCNC(C)(C)[C@@H]5CC[C@]43C)[C@@H]12`, for which the growth was -30.3% (active).

Take `COc1cccc(CNc2nnc(C)c(C)n2)c1O`: the growth was 100%.

As to `COc1cccc2cc(N(C)c3nc(C)nc4c3CCC4)ccc12`, the growth was 29.2%.

Consider `O=C(O)CCCN1C(=O)CSC1=S`, for which the growth is 98%.

On to `Cc1c2cnccc2c(C)c2c1c1cc(C(=O)O)ccc1n2C`, for which the growth is -1.59% (active).

For the compound `C=C1C(=O)O[C@H]2[C@H]1CC/C(CNC(=O)/C=C/c1cc(OC)c(OC)c(OC)c1)=C\CC[C@@]1(C)O[C@@H]21`, the growth was -5.59% (active).

`Cc1nc2ccccc2c(/C=C/c2ccc(Br)cc2)c1C(=O)/C=C/c1ccccc1`: the growth was -8.25% (active).

As for `CC(=O)O[C@H]1C[C@@]2(C)[C@@H](C[C@@H](O)[C@H]3[C@@]4(C)CC[C@H](N5CCCC5)[C@@H](C)[C@@H]4CC[C@@]32C)/C1=C(\CCC=C(C)C)C(=O)O`, the growth is 88.1%.

For the compound `O=C(O)c1cc2ccccc2s1`, the growth was 105%.

Take `CC(=O)OCCOc1cc(Cl)c(Cl)cc1Cl`: the growth is 93.3%.

On to `CCN1CCN(c2nc(NNC(=O)c3ccc(OC)cc3)nc(N3CCN(C(c4ccccc4)c4ccccc4)CC3)n2)CC1`, for which the growth was 12.3%.

Consider `CN(Cc1ccccc1)c1nc(Cl)c(C2CC(c3ccc(Cl)cc3)=NN2c2cc(Cl)cc(Cl)c2)s1` (stereo unspecified), for which the growth is 81.4%.

As to `COC(=O)c1c(C)nc(C)c2c1C(=O)C(Br)=C(NCCCCO)C2=O`, the growth was 75.1%.

In the case of `COc1cc(/C=C/c2cc(/C=C/c3ccc(O)c(OC)c3)n(C(=O)Nc3ccc(C)cc3C)n2)ccc1O`, the growth was -16.7% (active).

Turning to `Cc1cc2nc(C(Cl)Cl)nc(-c3ccccc3)n2n1`, the growth was 63%.

In the case of `CN1C(=O)N(C)C2C1NN=c1s/c(=C\c3ccccc3F)c(=O)n12` (stereo unspecified), the growth was 20.7%.

Another experiment relates to OVCAR-8 ovarian. The experiment is described as above. Conditions: 10 µM unless noted.
In the case of `O=C(O)c1nn(-c2ccc(Cl)cc2)nc1N1CCCC1`, the growth is 96%.

`COCCNC(=O)Cc1cc(-c2ccc(Cl)cc2)n(-c2ccccc2)c1C`: the growth is 85.8%.

For `O=C(Nc1ccc(Oc2cccc(F)c2)c(Cl)c1)c1cnccn1`, the growth was 37.5%.

In the case of `CC(=O)[C@H]1CC[C@]2(C)[C@@H]1CC[C@@H]1[C@@]3(C)C/C(=C/c4cccnc4)C(=O)C(C)(C)[C@@H]3CC[C@]12C`, the growth is 27.1%.

For `C=C(C)Cn1c(SCC(=O)c2cccs2)nc2sc3c(c2c1=O)CCCC3`, the growth is 49%.

Consider `Cc1ccc(C(=O)Nc2ccc(CN3CCN(C)CC3)c(C(F)(F)F)c2)cc1C#Cc1cnc(N)c2ccccc12`, for which the growth was -42.1% (active).

For `COc1cc(C2CC(c3cccc(Nc4ccncc4)c3)=Nc3c(N)ncnc3N2)cc(OC)c1OC` (stereo unspecified), the growth is 93.6%.

Take `CO[C@]12C=C/C(=C(/C(=O)OCc3cccnc3)C(=O)CCCCCCCC[C@]3(OC)C=C/C(=C(/C(=O)OCc4cccnc4)C(=O)CCCCCCCC1)O3)O2`: the growth was 7.77% (active).

Turning to `CCOC(=O)CSc1nc2sc3c(c2c(=O)n1-c1ccccc1)CCCCC3`, the growth is 103%.

For the compound `CN1CCN(Cc2ccc(NC(=O)c3cncc(C#Cc4cnc(N)c5ccc(C#N)cc45)c3)cc2C(F)(F)F)CC1`, the growth was -68.4% (active).

For the compound `CCOC(=O)C1=C(c2ccccc2)N=C2SC=C(c3cccc([N+](=O)[O-])c3)N2C1c1ccc(O)cc1` (stereo unspecified), the growth is 97.9%.

Take `CCn1c2ccccc2c2cc(C(O)c3cccc4ncccc34)ccc21` (stereo unspecified): the growth is 20.8%.

Take `Cc1c(Cl)cccc1NC(=O)c1sc2nc3c(cc2c1N)CCCC3`: the growth is 46.1%.

`O=C(/C=C/c1ccco1)Nc1ncc(Cc2ccc(F)cc2)s1`: the growth was 22.2%.

In the case of `COc1nc2ccccc2cc1/C=[N+](\[O-])c1ccccc1`, the growth was 37.3%.

`COc1ccc(-c2ccc(-c3ccc(C(=N)N)o3)o2)cc1`: the growth was 28.9%.

Consider `C=C(C[n+]1ccccc1)[C@@H]1CC[C@]2(C(=O)OC)CC[C@]3(C)[C@H](CC[C@@H]4[C@@]5(C)CCC(=O)C(C)(C)[C@@H]5CC[C@]43C)[C@@H]12`, for which the growth was 90.3%.

Turning to `COc1cccc(C(=O)Nc2cccc(NC(=O)c3ccccn3)c2)c1`, the growth was 104%.

Take `N#CC1=C(N)Oc2c(ccc3cccnc23)C1c1ccccc1` (stereo unspecified): the growth was 45.2%.

Consider `COc1ccc(C2=NN(C=O)C(c3ccc(Oc4nc5c(c(=O)n(C)c(=O)n5C)n4C)c(OC)c3)C2)cc1` (stereo unspecified), for which the growth was 85.2%.

Consider `CCCS(=O)(=O)Nc1cccc(Nc2ncnc3cc(NC(=O)CCl)ccc23)c1Cl`, for which the growth was 0.271% (active).

In the case of `Cn1cc(-c2csc(-c3cn(C)c4ccc(F)cc34)n2)c2cnccc21`, the growth was 5.3% (active).

Consider `C=C(C)[C@@H]1CC[C@]2(C(=O)NC(C)=O)CC[C@]3(C)[C@H](CC[C@@H]4[C@@]5(C)CCCNC(C)(C)[C@@H]5CC[C@]43C)[C@@H]12`, for which the growth was 17.5%.

As to `COc1cccc(CNc2nnc(C)c(C)n2)c1O`, the growth is 99.2%.

In the case of `O=C(/C=C/c1ccc(Cl)cc1)c1ccc(-n2cc(CN3CCN(c4cc5c(cc4F)c(=O)c(C(=O)O)cn5C4CC4)CC3)nn2)cc1`, the growth is 83.6%.

For the compound `COc1cccc2cc(N(C)c3nc(C)nc4c3CCC4)ccc12`, the growth is 10.5%.

For `O=C(O)CCCN1C(=O)CSC1=S`, the growth is 105%.

`Cc1c2cnccc2c(C)c2c1c1cc(C(=O)O)ccc1n2C`: the growth is 5.83% (active).

Take `C=C1C(=O)O[C@H]2[C@H]1CC/C(CNC(=O)/C=C/c1cc(OC)c(OC)c(OC)c1)=C\CC[C@@]1(C)O[C@@H]21`: the growth is 5.04% (active).

Turning to `Cc1nc2ccccc2c(/C=C/c2ccc(Br)cc2)c1C(=O)/C=C/c1ccccc1`, the growth was 2.21% (active).

`CC(=O)O[C@H]1C[C@@]2(C)[C@@H](C[C@@H](O)[C@H]3[C@@]4(C)CC[C@H](N5CCCC5)[C@@H](C)[C@@H]4CC[C@@]32C)/C1=C(\CCC=C(C)C)C(=O)O`: the growth is 102%.

With `O=C(O)c1cc2ccccc2s1`, the growth was 102%.

With `CC(=O)OCCOc1cc(Cl)c(Cl)cc1Cl`, the growth is 103%.

Take `CCN1CCN(c2nc(NNC(=O)c3ccc(OC)cc3)nc(N3CCN(C(c4ccccc4)c4ccccc4)CC3)n2)CC1`: the growth was 63.1%.

As to `Cc1cc(=O)oc2cc(Oc3nc(-c4ccccc4)cn4c(-c5ccccc5)cnc34)ccc12`, the growth is 61.6%.

`CN(Cc1ccccc1)c1nc(Cl)c(C2CC(c3ccc(Cl)cc3)=NN2c2cc(Cl)cc(Cl)c2)s1` (stereo unspecified): the growth is 106%.

In the case of `COC(=O)c1c(C)nc(C)c2c1C(=O)C(Br)=C(NCCCCO)C2=O`, the growth was 57.7%.

As to `COc1cc(/C=C/c2cc(/C=C/c3ccc(O)c(OC)c3)n(C(=O)Nc3ccc(C)cc3C)n2)ccc1O`, the growth is -34.7% (active).

Turning to `Cc1cc2nc(C(Cl)Cl)nc(-c3ccccc3)n2n1`, the growth is 49.6%.

With `CN1C(=O)N(C)C2C1NN=c1s/c(=C\c3ccccc3F)c(=O)n12` (stereo unspecified), the growth was 10.1%.
